Measurements published in PubChem BioAssay AID1851 (National Center for Advancing Translational Sciences (NCATS), 2009).
Values joined by “and” are separate entries in the source; they are usually repeats but may differ in a detail not shown here. Identical values can stand only once. About 4,000 (25%) of roughly 16,000 compounds were called active. About 26% were inconclusive and are not listed. Calls follow the shape of the dose curve; as a rule, active = well fitted curve in the direction sought with a large enough effect; inconclusive = small, poorly fitted or top-dose-only effect, or effect the other way; inactive = no such curve, though single readings can be large or run the other way. A selection follows. Some compounds were tested as several samples or in several runs, with calls that do not always agree.

Biological target: Cytochrome P450 2C9 (Homo sapiens) (UniProt P11712)
Assay: Cytochrome panel assay with activity outcomes
Details: recombinant CYP, pro-luciferin dealkylation, luminescence, p450-cyp2c9; series mostly up to 57.1 µM
% is scaled to controls: 0 for no effect and ±100 for the full control effect.

Sequence of Cytochrome P450 2C9 (Homo sapiens) (P11712 whole entry, looked up): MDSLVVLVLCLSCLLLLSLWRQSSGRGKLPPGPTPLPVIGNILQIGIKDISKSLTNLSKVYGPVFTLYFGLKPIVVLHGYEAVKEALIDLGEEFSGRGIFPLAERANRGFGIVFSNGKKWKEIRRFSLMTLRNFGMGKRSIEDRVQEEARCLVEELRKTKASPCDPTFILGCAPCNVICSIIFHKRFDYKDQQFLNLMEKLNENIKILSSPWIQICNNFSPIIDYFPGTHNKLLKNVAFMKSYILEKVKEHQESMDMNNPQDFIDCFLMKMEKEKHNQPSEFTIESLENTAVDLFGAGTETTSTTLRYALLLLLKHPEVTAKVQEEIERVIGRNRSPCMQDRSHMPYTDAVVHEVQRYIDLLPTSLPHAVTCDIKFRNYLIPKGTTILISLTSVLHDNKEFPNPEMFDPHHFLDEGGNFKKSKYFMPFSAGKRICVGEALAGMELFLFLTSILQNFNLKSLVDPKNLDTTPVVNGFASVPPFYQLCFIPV

| Compound | AC50 | activity, negative = inhibition |
| --- | --- | --- |
| Cc1cnc(CNc2ncnc3ccc(-c4ccc(N(C)C)cc4)cc23)cn1 |  | -3.84% [at 2.29 µM] (inactive) |
| COc1ccc(NC(=O)COC(=O)c2c3c(nc4ccccc24)CCCC3)cc1 | 7.08 µM (active) |  |
| C=C[C@@]1(C)CC(=O)[C@@]2(O)[C@@]3(C)[C@H](O)CCC(C)(C)[C@@H]3[C@H](O)[C@H](OC(C)=O)[C@]2(C)O1 | inactive |  |
| C[N+](C)(C)CCCCCCCCCC[N+](C)(C)C | inactive |  |
| O=C(NCCCN1CCCC1=O)Nc1ccc(F)c(Cl)c1 | inactive |  |
| O=c1cnc2cnc(Oc3ccccc3)nc2n1CCc1ccccc1 | 3.16 µM (active) |  |
| N/C(CC/C(N)=N/O)=N\O |  | -8.92% [at 11.4 µM] (inactive) |
| Cc1noc(C)c1-c1nccc(NCCN2CCOCC2)n1 |  | 3.29% [at 2.29 µM] (inactive) |
| CC(C)CN(CC#N)CC(C)C |  | 4.39% [at 11.4 µM] (inactive) |
| Nc1nc2c(ncn2COCCO)c(=O)[nH]1 | inactive |  |
| COc1ccc(NC(=O)CN(C)S(=O)(=O)c2ccc(Cl)cc2)c([N+](=O)[O-])c1 | inactive |  |
| C[C@@H](C(=O)O)[C@H]1C[C@]1(C)[C@H](NC(=O)OCc1ccccc1)c1ccccc1 | 15.8 µM (active) |  |
| C[C@@H](C[C@H](N)C(=O)O)C(=O)O |  | 0.375% [at 11.4 µM] (inactive) |
| CC(CC(=O)Nc1ccc(Cl)c([N+](=O)[O-])c1)c1ccccc1 (stereo not given) | 14.1 µM (active) |  |
| COc1ccc(Nc2ncnc3sc(-c4ccccc4)cc23)cc1 | 3.98 µM (active) |  |
| CC(=O)Nc1ccc(S(=O)(=O)N=S(C)C)cc1 | inactive |  |
| Cc1ccc(-n2nnnc2C(=Cc2ccc(N(C)C)cc2)c2nnnn2-c2ccc(C)cc2)cc1 | 3.55 µM (active) |  |
| CC(C)OC(=O)c1nnn(-c2nonc2N)c1CSc1ccccn1 | 1.58 µM (active) |  |
| COc1cc(C(=O)N2CCC(NC(=O)C(Cc3ccc(C(C)C)cc3)NC(C)=O)CC2)cc(OC)c1OC (stereo not given) | inactive |  |
| Nc1nc(-c2cccnc2)cc(-c2cc(-c3cccnc3)nc(N)n2)n1 |  | -11.2% [at 11.4 µM] (inactive) |
| O=C(c1ccncc1)N1CCC2(CC1)CCN(c1ccccc1)CC2 | 10 µM (active) |  |
| COCC(=O)O[C@]1(CCN(C)CCCc2nc3ccccc3[nH]2)CCc2cc(F)ccc2[C@@H]1C(C)C | inactive |  |
| CS(=O)(=O)Nc1cccc(-c2cncnc2NCc2cccs2)c1 | 0.126 µM (active) |  |

| Compound | AC50 | activity, negative = inhibition |
| --- | --- | --- |
| NCCCCCCCCCCN | inactive |  |
| CC1(C)[C@@H]2CC[C@]1(C)[C@@H](OC(=O)/C=C\c1ccccc1)C2 |  | -14.1% [at 11.4 µM] (inactive) |
| Cn1c(=O)c(-c2ccc(Cl)cc2)nc2cnc(Nc3ccccc3)nc21 | inactive |  |
| Cc1cccc(OCCCC(=O)Nc2ccc(N3CCCCC3)cc2)c1 | inactive |  |
| COc1ccc(C(=O)[C@H](Br)[C@H](Br)C(=O)O)cc1 |  | -11.2% [at 11.4 µM] (inactive) |
| CCc1ccc(C(=O)N2CCC(c3nc4ccccc4s3)CC2)cc1 | 1.58 µM (active) |  |
| COC(=O)C/C=C\[C@H](C)[C@@H](OC)c1ccccc1Br |  | -6.68% [at 11.4 µM] (inactive) |
| COc1ccc2c(c1OC)C(=O)OC2[C@H]1c2c(cc3c(c2OC)OCO3)CCN1C (stereo not given in full) | 5.01 µM (active) and 2.51 µM (active) |  |
| COCCn1c(=O)c(-c2cccs2)nc2cnc(Oc3ccc(OC)cc3)nc21 | 5.01 µM (active) |  |
| CN(c1ccccc1)c1nc(-n2ccnc2)nc(-n2ccnc2)n1 | 0.282 µM (active) |  |
| Cc1c(NC(=O)C(C)N2C(=O)c3ccccc3C2=O)c(=O)n(-c2ccccc2)n1C (stereo not given) | inactive |  |
| CC(C)CNC(=O)c1ccc(COc2ccc(Cl)cc2Cl)o1 | 3.55 µM (active) |  |
| COc1ccc2nc(N3C(=O)CC(Cc4ccc(Cl)cc4)C3=O)sc2c1 (stereo not given) | 12.6 µM (active) |  |
| COC(=O)[C@@]1(Cc2ccc(OC)cc2)[C@@H]2C(=CC(=O)[C@H]2CC(=O)C(=O)N2CCCC2)CN1C(=O)c1ccccc1 | 10 µM (active) |  |
| O=C(N/N=C/c1ccc(Cl)cc1Cl)c1cccc(F)c1 | 15.8 µM (active) |  |
| O=C(NCCc1ccc(Cl)cc1)c1ncn[nH]1 | inactive |  |
| CC[C@@H](c1ccccc1)n1c(=O)n2n(c1=O)[C@H]1[C@H](O)[C@H]3O[C@@H]3/C(=N/OCc3ccccc3)[C@@H]1CC2 |  | -21.9% [at 11.4 µM] (inactive) |
| Nc1cc(C(=O)O)[nH]c(=O)n1 |  | 7.9% [at 11.4 µM] (inactive) |
| Clc1cccc(Cl)c1NC1=NCCN1 | inactive and 7.94 µM (active) |  |
| CCOC(=O)CSc1ncc(OC)c(Sc2ccc(Cl)cc2)n1 | 0.891 µM (active) |  |
| COc1cc(C)ccc1OCCOc1cc(C)ccc1Cl | 0.794 µM (active) |  |
| Cc1cc2c(nc1C)CCCN2C[C@H](O)CN1CCCc2nc(-c3ccc(Br)cc3)ccc21 | 2.51 µM (active) |  |
| OC(c1ccccc1)(c1ccc(F)cc1)C(c1ccccc1)N1CCOCC1 (stereo not given) | 11.2 µM (active) |  |

| Compound | AC50 | activity, negative = inhibition |
| --- | --- | --- |
| C[C@@H](C(=O)Nc1ccc2ccccc2c1)[C@H]1C[C@]1(C)[C@H](NS(=O)(=O)c1ccc2ccccc2c1)c1ccccc1 | inactive |  |
| COc1cccc(/C=N/NC(=O)c2cc(-c3cccn3C)n[nH]2)c1 | inactive |  |
| CN1CCN(c2nc3c(c(=O)n(C)c(=O)n3C)n2C)CC1 |  | 0.789% [at 11.4 µM] (inactive) |
| CN(C)CCCN1c2ccccc2Sc2ccc3ccccc3c21 |  | -11.1% [at 11.4 µM] (inactive) |
| O=C(NC(=S)N(CCCCO)C1CCCCC1)c1sc2ccccc2c1Cl | 7.94 µM (active) |  |
| C=CC[C@@H]1C=C[C@H](O/N=C(\C)CCN2CCCc3nc(C)c(C)cc32)[C@H](CO)O1 |  | 3.93% [at 11.4 µM] (inactive) |
| O=C1C2=CC[C@H]3C(=O)N(c4cccc(Oc5ccccc5)c4)C(=O)[C@@H]3[C@@H]2[C@H](O)[C@@H]2O[C@H]12 |  | 4.88% [at 11.4 µM] (inactive) |
| Cn1c(CC(=O)Nc2ccc(Cl)c(Cl)c2)nnc1SCC(=O)N1CCN(c2ccccc2)CC1 | 5.62 µM (active) |  |
| CCN(CC)c1ccc(NC(=O)CSc2nnc3nc(C)cc(C)n23)cc1 | inactive |  |
| Cc1cccc(OCCSCc2nc3ccccc3[nH]2)c1 | 5.01 µM (active) |  |
| O=C(c1cc(C(F)(F)F)cc(C(F)(F)F)c1)N1CCC2(CCN(Cc3ccccc3)CC2)CC1 | inactive |  |
| C[N+]1(CCCC[N+]2(C)CCCCCCC2)CCCCCCC1 |  | -4.37% [at 11.4 µM] (inactive) |
| O/N=C/c1ccccc1OCc1ccc(Cl)cc1 | 4.47 µM (active) |  |
| COc1ccc(NC(=O)CN2CCN(CC(=O)Nc3ccccc3Cl)CC2)cc1 | 8.91 µM (active) |  |
| C=CCn1c(SCC)nc2sc3c(c2c1=O)CCc1ccccc1-3 | 10 µM (active) |  |
| O=C(c1cc(C(F)(F)F)cc(C(F)(F)F)c1)N1CCC2(CC1)CCN(c1ccccn1)CC2 | inactive |  |
| Cc1ccc(Cc2c(C)nc3nc(SCC(=O)NCc4ccco4)nn3c2C)cc1 | 10 µM (active) |  |
| O=c1c(-c2nc3ccccc3s2)cccn1Cc1ccccc1 | 3.16 µM (active) |  |
| O=C(O)CC[C@@H](NC(=O)c1ccccc1C(=O)O)C(=O)O | inactive |  |
| Cc1cc(C)c2c(N)c3ccccc3nc2n1 | inactive |  |
| COc1ccc(NC(=O)N2CCCC3(CCN(C(=O)c4cccc(F)c4)CC3)C2)cc1 | inactive |  |
| COC(=O)N1CCC2(CCN(C(=O)Nc3ccccc3)CC2)CC1 | inactive |  |
| COc1ccc(-c2cc(C(=O)O)c3c(C)nn(-c4ccccn4)c3n2)cc1 | inactive |  |

| Compound | AC50 | activity, negative = inhibition |
| --- | --- | --- |
| N=C(N)C(N=Nc1ccccc1)C(=N)N (stereo not given) |  | 11.9% [at 11.4 µM] (inactive) |
| CCCCNc1nc(SC)nc2nc[nH]c12 |  | -18.3% [at 11.4 µM] (inactive) |
| Cc1cnc(CNc2nc(-c3ccoc3)nc3ccccc23)cn1 |  | -6.46% [at 2.29 µM] (inactive) |
| CN(C)Cc1ccccc1-c1cc(NCc2ccccc2)ncn1 |  | -1.3% [at 2.29 µM] (inactive) |
| Cc1cc(Cc2cc(C)cc(C(C)(C)C)c2O)c(O)c(Cc2cc(C)cc(C(C)(C)C)c2O)c1 | 3.16 µM (active) |  |
| CC1(C)Oc2ccc(C#N)cc2[C@H](N2CCCC2=O)[C@H]1O | inactive |  |
| Cc1nc(SCC(=O)c2cc3ccccc3oc2=O)c(C#N)c(C)c1C(=O)Nc1ccccc1 | 0.794 µM (active) |  |
| COc1ccc(O[C@H]2C=C[C@@H](c3ccccc3)O[C@@H]2CO/N=C\[C@@H](C)[C@H](OCc2ccccc2)C(C)C)cc1 |  | -24.2% [at 11.4 µM] (inactive) |
| CCn1c2ccccc2c2cc(N=C3SC(CC(=O)Nc4ccccc4OC)C(=O)N3C)ccc21 (stereo not given) | 0.891 µM (active) |  |
| CN(C)CCC=C1c2ccccc2C=Cc2ccccc21 | inactive |  |
| CCN1CCCC1CNC(=O)CCNC(=O)c1cc(OC)c(OC)c(OC)c1 (stereo not given) | inactive |  |
| CS(=O)(=O)Nc1cccc(-c2ccc3ncnc(NCCN4CCOCC4)c3c2)c1 |  | 19% [at 2.29 µM] (inactive) |
| CCCCC(=O)Nc1cc(OCC)c(NC(=O)c2ccccc2[N+](=O)[O-])cc1OCC | inactive |  |
| Cn1cc(-c2nc3cnc(Oc4ccccc4)nc3n(CCC#N)c2=O)c2ccccc21 | inactive |  |
| Cc1cc(NC(=O)CCCC(=O)OCC(F)(F)C(F)F)cc(C)c1C(=O)O | inactive |  |
| C=CCn1c(NCc2ccccc2)nc2ccccc21 | inactive |  |
| CCOC(=O)C1=NNC2(c3ccc(Cl)cc3)C(=O)N(c3cc(C)cc(C)c3)C(=O)C12 (stereo not given) | 3.55 µM (active) |  |
| CS(=O)(=O)N1CCN(c2ccc(C(=O)NC3C4CC5CC(C4)CC3C5)cc2[N+](=O)[O-])CC1 (stereo not given) | 12.6 µM (active) |  |
| O=C(c1ccccc1)c1ccc(OCCn2cnc3ccccc3c2=O)cc1 | 2.82 µM (active) |  |
| COc1ccc(N2CCN(CCNC(=O)c3c(C)cc(=O)oc3C)CC2)cc1 | inactive |  |
| O=C(NCCOC12CC3CC(CC(C3)C1)C2)c1cccc(Br)c1 | 14.1 µM (active) |  |
